# Measured values from paper PMC4336329 (PLoS ONE, 2015).
# In all, about 310,000 compounds went through this assay and about 14,000 (4.5%) showed an effect of 50% or more. The effect is printed as a negative number. The sample as a whole holds a higher share of strong results than the screen did.
# Biological target: human ether-à-go-go-related gene (hERG) potassium channel (human, UniProt Q12809)
# Assay: primary screen, population patch clamp on CHO cells stably expressing hERG; higher = less effect of the substance
# 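Further: peak tail current of the secondary pulse compared with the same well before compound.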
# human ether-à-go-go-related gene (hERG) potassium channel, sequence (Q12809 whole entry, looked up): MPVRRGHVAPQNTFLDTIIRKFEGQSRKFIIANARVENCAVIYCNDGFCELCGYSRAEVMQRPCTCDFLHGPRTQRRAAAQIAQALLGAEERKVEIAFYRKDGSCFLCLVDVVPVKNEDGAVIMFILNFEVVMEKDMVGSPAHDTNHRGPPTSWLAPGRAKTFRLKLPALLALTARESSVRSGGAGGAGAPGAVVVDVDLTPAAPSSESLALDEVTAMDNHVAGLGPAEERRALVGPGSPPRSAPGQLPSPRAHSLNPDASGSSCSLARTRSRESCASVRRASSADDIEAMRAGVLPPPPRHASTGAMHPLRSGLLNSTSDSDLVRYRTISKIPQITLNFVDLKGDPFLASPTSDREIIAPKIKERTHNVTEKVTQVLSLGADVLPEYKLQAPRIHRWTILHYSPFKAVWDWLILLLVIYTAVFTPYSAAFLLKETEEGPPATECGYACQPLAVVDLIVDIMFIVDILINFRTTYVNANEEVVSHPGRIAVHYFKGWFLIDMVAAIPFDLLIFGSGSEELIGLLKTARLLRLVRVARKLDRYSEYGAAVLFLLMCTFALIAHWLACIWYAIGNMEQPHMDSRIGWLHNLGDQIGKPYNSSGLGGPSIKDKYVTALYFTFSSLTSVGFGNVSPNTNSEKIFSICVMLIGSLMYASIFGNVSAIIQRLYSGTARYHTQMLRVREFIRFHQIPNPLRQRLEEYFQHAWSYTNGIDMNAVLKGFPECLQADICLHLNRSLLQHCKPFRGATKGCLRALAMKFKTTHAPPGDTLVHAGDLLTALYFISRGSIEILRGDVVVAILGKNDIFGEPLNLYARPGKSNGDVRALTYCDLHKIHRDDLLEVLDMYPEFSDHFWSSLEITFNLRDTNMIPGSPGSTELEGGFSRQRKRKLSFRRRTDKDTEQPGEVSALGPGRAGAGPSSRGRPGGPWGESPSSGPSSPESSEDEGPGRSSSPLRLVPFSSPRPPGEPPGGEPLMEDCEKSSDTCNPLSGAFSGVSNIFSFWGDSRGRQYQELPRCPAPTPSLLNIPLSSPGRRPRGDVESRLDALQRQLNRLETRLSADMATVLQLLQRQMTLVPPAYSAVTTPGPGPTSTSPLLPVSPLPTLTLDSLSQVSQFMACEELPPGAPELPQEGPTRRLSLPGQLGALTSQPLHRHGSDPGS
row,SMILES,"hERG current change (%, negative = inhibition) at 10uM [%]"
1,Cc1cccn2c(=O)c3cc(C(=O)NCCN4CCOCC4)c(=N)n(CCCN4CCOCC4)c3nc12,15.2
2,COc1ccc(C2c3ccc(O)cc3Oc3ncn4nc(-c5cccnc5)nc4c32)cc1OC (centres unmarked),-56.9
3,C=CCc1cccc(CNc2ccc(S(=O)(=O)Nc3nccnc3OC)cc2)c1O,-9.98
4,O=C(NCCC(=O)N1CCCC1)c1ccccc1Cl,22
5,CN(C)C/C=C(\c1ccc(Br)cc1)c1cccnc1.Cl.O,-63.7
6,N#CCc1c(C#N)c(N)nc(N2CCN(S(=O)(=O)c3ccccc3)CC2)c1C#N,-0.357
7,COC(=O)c1ccc(C(=O)OC)c(NC(=S)N2CCN(C)CC2)c1,20.4
8,COc1cccc(NC(=O)C2C3C=CC(C3)C2C(=O)O)c1 (centres unmarked),8.61
9,O=C(O)COc1ccccc1/C=N/NC(=O)CN1CCN(Cc2ccc(Cl)cc2)CC1,10.7
10,COc1ccccc1-n1c(=O)c2c3c(sc2n2c(SC(C)C)nnc12)CCC3,-4.22
11,Cc1ccc(C)n1-c1ccc(N2CCOCC2)nc1,-1.52
12,CCC1=Nc2cc(C(=O)NCCN3CCCC3)ccc2Sc2ccccc21,-52.1
13,CC(=O)NC(Cc1ccc(F)cc1)C(=O)O (centres unmarked),-24.1
14,CC(C)CCN1C(Nc2ccccc2)=NC[C@@H]1C,-9.63
15,O=C(Nc1ccc(F)cc1F)c1cccn(Cc2ccccc2)c1=O,13.1
16,Nc1nc(CN2CCN(Cc3ccc4c(c3)OCO4)CC2)nc(Nc2ccccc2)n1,-75.6
17,O=C(Cc1cccs1)N/N=C\c1ccc(O)cc1,14.5
18,COCc1c(C(=O)NCc2ccccc2CN2CCCC2)oc2ccccc12,-66.4
19,O=C(CSc1ccc(Cl)cc1)Nc1ccccc1N1CCN(C(=O)c2ccccc2)CC1,-14.9
20,O=C(N/N=C/c1ccc([N+](=O)[O-])o1)c1cc(-c2ccncc2)nc2ccccc12,-62.9
21,Cc1ccc(-c2nnc(SCC(=O)N/N=C/c3ccc(C)s3)n2-c2ccc(C)cc2)cc1,-17.4
22,COc1cc(CN2CCN(c3ccccc3F)CC2)c([N+](=O)[O-])cc1OC,-27.4
23,N=c1c(C(=O)NCc2ccc3c(c2)OCO3)cc2c(=O)n3ccccc3nc2n1CC1CCCO1 (centres unmarked),-79.5
24,Cc1cc(N)n2ncc(-c3cccc(Br)c3)c2n1,-2.75
25,NC(=O)c1ccsc1NC(=O)c1cccs1,-13.6
26,CCN(Cc1ccccc1)C(=O)c1cccc(S(=O)(=O)N2CCN(Cc3ccccc3)CC2)c1,-19.6
27,O=C(C1CCCCN1S(=O)(=O)c1ccccc1)N1CCCCC1 (centres unmarked),-1.03

row,SMILES,"hERG current change (%, negative = inhibition) at 10uM [%]"
1,COc1ccccc1C(CNc1ncnc2sc(C)c(C)c12)N(C)C (centres unmarked),-55.4
2,Cc1cc(C)n(CC(=O)N2CCCC(N3CCN(c4ccccc4C)CC3)C2)n1 (centres unmarked),-14
3,CC(C)CN1CCN(Cc2ccccc2C(F)(F)F)CC1CCO (centres unmarked),4.5
4,CCC(c1nnnn1Cc1ccco1)N(Cc1cc2cc(OC)ccc2[nH]c1=O)C1CCCCC1 (centres unmarked),-6.37
5,Cc1cc([N+](=O)[O-])nn1CC(=O)Nc1ccc(F)cc1,6.31
6,Cc1sc2ncn(CC(=O)NCc3ccco3)c(=O)c2c1-c1ccccc1,-11.8
7,Cl.N#C/C=C/N1CCN(Cc2ccc3c(c2)OCO3)CC1,1.29
8,Cc1ccc(-n2c(SCC(=O)NCC3CCCO3)nnc2-c2ccoc2C)cc1 (centres unmarked),-55.6
9,CN(C)CCNc1ncnc2c1sc1nc(N3CCCC3)c3c(c12)CC(C)(C)OC3,-20.4
10,Cc1ccc(OC(=O)c2ccc(N3CCOCC3)c([N+](=O)[O-])c2)cc1,-4.31
11,CCCc1ncc(CN2CCC(C(=O)Nc3cccc(-c4cscn4)c3)CC2)cn1,-34.9
12,O=C1C=C(NCc2ccccc2)C2(CCCCC2)O1,0.0967
13,O=C(CSc1nc2ccc(N3CCOCC3)cc2c(=O)n1CCc1ccccc1)NCC1CCCO1 (centres unmarked),-47
14,O=C(N/N=C/c1ccc(COc2ccc(Br)cc2)o1)c1ccco1,2.73
15,Cn1cc(C(=O)c2ccc(F)cc2)cc1-c1nc2ccccc2n1C,-50.5
16,O=C(O)C1=C[C@H](c2ccc(C(F)(F)F)cc2)C[C@H](OCc2ccc(CO)cc2)O1,21.5
17,CN1C[C@@H]2C[C@@H](c3ccc(C#CC(C)(C)O)s3)N3CCC[C@@]23C1=O,9.88
18,Cn1cc([N+](=O)[O-])c(C(=O)N/N=C/c2cc3c(cc2Br)OCO3)n1,3.63
19,Cc1ccc(-c2csc(NC(=O)c3ccccc3Cl)c2C(=O)O)cc1,20.8
20,N/C(Cc1ccc([N+](=O)[O-])cc1)=N\OC(=O)CC1CCCCC1,-68.5
21,O=C(C[n+]1ccccc1)N/N=C/c1ccc(C(=O)O)cc1.[Cl-],0.121
22,COC(=O)c1cc2oc(C)cc2n1CC(=O)N1CCCc2ccccc21,-11.9
23,COc1ccccc1CNC(=O)c1cccc(N(C)C)c1,-2.52
24,COc1ccc(C(=O)NNC(=O)CN2CCC(n3nnc4cc(C)ccc43)CC2)cc1,-15
25,Clc1ccc(/C=N/N2CCN(Cc3ccccc3Cl)CC2)cc1,14.9
26,COc1ccc(-n2cnc3cc(C(=O)N4CCC5(CC4)OCCO5)ccc32)cc1,-42.8
